Among the test systems are HCT-15 colon; HT29 colon; SNB-75 CNS; SNB-19 CNS; U251 CNS; PC-3 prostate; SK-MEL-5 melanoma; UACC-62 melanoma; SK-MEL-28 melanoma; SK-MEL-2 melanoma; EKVX NSCLC; SN12C renal; UO-31 renal; ACHN renal; CAKI-1 renal; A498 renal; CCRF-CEM leukemia; MOLT-4 leukemia; TK-10 renal.
What all share (assay): NCI-60 one-dose screen, 48 h (100 = growth as untreated, 0 = no growth, -100 = all killed)
Conditions in all cases: 10 µM unless noted

SMILES strings stand for the structures. About 83,000 compounds went through this panel and 20% of them were active in at least one assay; those are over-represented in the sample as a whole.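 Each cell line was grown in a 96-well plate and treated with one concentration of compound for 48 hours. Values below 10 were considered active.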 A number with no mark means an inactive call. Active and inactive are the calls of the source.

In the case of `N#Cc1c(-c2ccccc2Cl)cc(-c2ccc3ccccc3c2)[nH]c1=O`, the growth with HCT-15 colon is 63.2%; with HT29 colon it was 108%; with SNB-75 CNS, -37.1% (active); in the test on SNB-19 CNS it was 17%; in the test on U251 CNS, -2.47% (active); in the test with PC-3 prostate, 60.6%. Besides, the growth is 79.4% in the test on SK-MEL-5 melanoma; 52.7% with UACC-62 melanoma; 67.9% in the test on SK-MEL-28 melanoma; 95.4% with SK-MEL-2 melanoma; 41.1% in the test with EKVX NSCLC; 0.758% (active) in the test on SN12C renal. Also, the growth in the test on UO-31 renal is 0.793% (active); with ACHN renal it was 9.07% (active); in the test with CAKI-1 renal, 25.1%; in the test with A498 renal it was -29.6% (active); in the test with CCRF-CEM leukemia, 56.8%; in the test on MOLT-4 leukemia it was 56.1%.
`CNC(=O)c1cc(Oc2ccc3nc(NC(=O)Nc4cccc(OC(F)(F)F)c4)sc3c2)ccn1`: the growth with HCT-15 colon was 51.1%; with HT29 colon, 25%; in the test on SNB-75 CNS it was 6.6% (active); in the test with SNB-19 CNS, -46.6% (active); in the test on U251 CNS, 2.42% (active); in the test with PC-3 prostate, 4.97% (active). Also, the growth is 53.7% in the test with SK-MEL-5 melanoma; -4.81% (active) with UACC-62 melanoma; 31.9% in the test on SK-MEL-28 melanoma; -20.5% (active) with SK-MEL-2 melanoma; 42.8% with EKVX NSCLC; 23.4% in the test on SN12C renal. Further, the growth is 14.5% in the test on UO-31 renal; -33.7% (active) in the test on TK-10 renal; -2.02% (active) with ACHN renal; -8.87% (active) with CAKI-1 renal; 8.49% (active) with A498 renal; 52.9% in the test with CCRF-CEM leukemia. In the test with MOLT-4 leukemia, the growth is 50.9%.
With `O=C(NNc1ccccc1)n1c(=O)c2ccccc2c(=O)n1-c1ccccc1`, the growth is 91.4% with HCT-15 colon; 98.8% in the test on HT29 colon; 80.3% with SNB-75 CNS; 94.6% in the test with SNB-19 CNS; 94.1% in the test on U251 CNS; 92.6% in the test on PC-3 prostate. The growth in the test on SK-MEL-5 melanoma was 101%; in the test with UACC-62 melanoma it was 91.2%; in the test with SK-MEL-28 melanoma it was 104%; in the test with SK-MEL-2 melanoma it was 117%; in the test on EKVX NSCLC, 91.3%; in the test with SN12C renal it was 85.9%. The growth in the test on UO-31 renal is 81.5%; with ACHN renal, 93.7%; with CAKI-1 renal it was 77.2%; in the test on A498 renal, 101%; in the test on CCRF-CEM leukemia, 99.5%; in the test with MOLT-4 leukemia it was 91.3%.
For `O=C(COc1ccc(NC(=O)Nc2ccc(Cl)c(Cl)c2)cc1)N=Nc1c(O)[nH]c2ccc(Br)cc12`, the growth in the test with HCT-15 colon is 27%; in the test with HT29 colon, -46.2% (active); in the test on SNB-75 CNS, 7.51% (active); in the test on SNB-19 CNS, -5.58% (active); with U251 CNS it was -84.7% (active); with PC-3 prostate, -16.6% (active). Further, the growth with SK-MEL-5 melanoma is -89% (active); with UACC-62 melanoma, -35.5% (active); with SK-MEL-28 melanoma it was -77% (active); in the test with SK-MEL-2 melanoma, -71.6% (active); in the test on EKVX NSCLC it was 4.88% (active); with SN12C renal it was -20.9% (active). Besides, the growth with UO-31 renal was 51.1%; in the test on TK-10 renal, -0.92% (active); in the test on ACHN renal, 12.5%; in the test on CAKI-1 renal, 0.251% (active); in the test with CCRF-CEM leukemia, 9.52% (active); in the test on MOLT-4 leukemia it was -3.16% (active).
Regarding `C=C1CCC2C3(C)COC(c4cccc(F)c4)OC3CCC2(C)C1C/C=C1/C(=O)OCC1O` (stereo unspecified), the growth was -23.6% (active) in the test with HCT-15 colon; -1.9% (active) with HT29 colon; 54.1% with SNB-75 CNS; 30.1% in the test with SNB-19 CNS; -90% (active) with U251 CNS; -17.5% (active) in the test with PC-3 prostate. Besides, the growth in the test with SK-MEL-5 melanoma was -19.3% (active); with UACC-62 melanoma it was 2.91% (active); in the test on SK-MEL-28 melanoma, -26.2% (active); in the test on SK-MEL-2 melanoma, -50.6% (active); with EKVX NSCLC it was 23.1%; in the test with SN12C renal, 4.14% (active). Also, the growth was -63.2% (active) in the test on UO-31 renal; -6.05% (active) in the test with TK-10 renal; -89.6% (active) in the test on ACHN renal; 11% with CAKI-1 renal; 118% in the test with A498 renal; 7.01% (active) in the test with MOLT-4 leukemia.
On to `COc1ccc(C2=NN(C(C)=O)C(c3ccc(OCc4ccc(Cl)cc4)c(OC)c3)C2)cc1OC` (stereo unspecified), for which the growth in the test on HCT-15 colon was 27.9%; in the test on HT29 colon it was 40.1%; in the test on SNB-75 CNS it was 61.3%; in the test with SNB-19 CNS, 51.4%; in the test on U251 CNS, 46.8%; with PC-3 prostate it was 23.6%. Further, the growth with SK-MEL-5 melanoma is -9.52% (active); with UACC-62 melanoma, 34%; with SK-MEL-28 melanoma it was 56.8%; in the test with SK-MEL-2 melanoma it was 44.1%; in the test with EKVX NSCLC it was 46.3%; in the test on SN12C renal, 43.2%. In addition, the growth in the test with UO-31 renal was 22.4%; in the test on TK-10 renal it was 44.1%; with ACHN renal it was 42.9%; with CAKI-1 renal it was 47.2%; in the test on CCRF-CEM leukemia it was 50.1%; in the test with MOLT-4 leukemia, 20.5%.
Turning to `COc1cc(/C=C/C(=O)c2ccc(C)cc2)ccc1Oc1nc(Nc2ccc(F)cc2)nc(N(C)C)n1`, the growth in the test with HCT-15 colon is 17.3%; in the test on HT29 colon, 44.1%; in the test on SNB-75 CNS it was 50.8%; with SNB-19 CNS, 23.4%; in the test on U251 CNS it was 11.3%; in the test with PC-3 prostate, 50.8%. Further, the growth was 30.5% in the test with SK-MEL-5 melanoma; 42.1% with UACC-62 melanoma; 73.4% with SK-MEL-28 melanoma; 44.9% in the test with SK-MEL-2 melanoma; 60.6% in the test with EKVX NSCLC; 17.4% with SN12C renal. In addition, the growth is 36.2% with UO-31 renal; 77.3% with TK-10 renal; 3.65% (active) in the test on ACHN renal; 66.3% in the test with A498 renal; 17% with CCRF-CEM leukemia; 9.34% (active) in the test with MOLT-4 leukemia.
Take `COc1cccc(-c2c(C#N)c(-c3ccc(Cl)cc3)nc3n[nH]c(-c4ccc(Cl)cc4)c23)c1`: the growth with HCT-15 colon is 9.74% (active); in the test on HT29 colon, 27.9%; with SNB-75 CNS, 56.3%; in the test on SNB-19 CNS, 68.2%; in the test with U251 CNS, 48.5%; in the test on PC-3 prostate, 23.9%. For the same compound, the growth with SK-MEL-5 melanoma was 30.9%; in the test with UACC-62 melanoma, 61.3%; in the test on SK-MEL-28 melanoma, 73.6%; with SK-MEL-2 melanoma, 53.1%; in the test with EKVX NSCLC it was 33.9%; in the test with SN12C renal it was 44.8%. Moreover, the growth with UO-31 renal is 35.2%; in the test with TK-10 renal, 71.8%; in the test with ACHN renal, 56.2%; in the test with CAKI-1 renal, 39.1%; with A498 renal it was 100%; in the test with CCRF-CEM leukemia it was 23.7%. Further, the growth in the test on MOLT-4 leukemia was 2.7% (active).

Values taken from PubChem BioAssay (NCI).
